Data from PubChem BioAssay (NCI).
The panel holds about 79,000 compounds, 15% with a hit somewhere; the sample as a whole holds those more often. A number with no mark means an inactive call. The source made the active and inactive calls. Rule as the data show it: active = growth inhibition above about 70%; inactive = the rest.

experiment: NCI Yeast Anticancer Drug Screen. Data for the sgs1 strain (AID 173);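 also: 0% = growth of vehicle-only control cultures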; details: S. cerevisiae sgs1 mutant, at 11.0 µM, stronger effect = higher value
How it was run: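 Compounds applied to genetically altered yeast; growth compared with vehicle-treated cultures to give % inhibition.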

Compound | growth inhibition
O=C1/C(=C/c2ccccc2)CCCC1CN1CCCCC1 (stereo not given) | 67%
C#CCN(Cc1ccc2nc(N)[nH]c(=O)c2c1)c1ccc(C(=O)NC(CCC(=O)O)C(=O)O)cc1 (stereo not given) | 36%
CCOC1(c2cccc([N+](=O)[O-])c2)c2ccccc2Oc2ccccc21 | 0%
O=C(O)CNC(=S)Nc1ccccc1 | -39%
N/C(=N/N=C/c1cc(Br)cc(Br)c1O)NO | 59%
C[Si](C)(C)/C=C/CCNC(C#N)c1ccccc1 (stereo not given) | 42%
CC1=C(C(=O)NCc2ccccc2)C(c2ccccc2)C(C(=O)NCc2ccccc2)=C(C)N1 | 5%
CCOC(=O)C(Br)C(Br)c1ccccc1Cl (stereo not given) | 94% (active)
CCOC(=O)C1=C(C)NC(C)=C(C(=O)OCCNC(=O)c2ccc(N=[N+]=[N-])cc2)C1c1ccccc1C(F)(F)F (stereo not given) | 1%
Cc1cc(C)c(NC(=S)NC(=O)c2ccccc2)cc1C | -45%
CNCCCNc1c2ccccc2nc2cccc([N+](=O)[O-])c12 | 92% (active)
COc1c(O)c(C=O)c(Br)c(C=O)c1O | 12%
Cc1c(C)c(C)c(CSC(=N)N)c(C)c1C | -34%
O=C(CSC(=S)N1CCCCC1)Nc1nc2c(s1)CCCC2 | 15%
CNC(=O)OCc1c(COC(=O)NC)c(-c2ccc(Cl)cc2)n2c1CCC2 | -41%
CC(=O)OC1CC2C(C)(C)C(=O)C=C[C@]2(C)C2CCC3(C)C(=CCC3[C@H](CO)C[C@H](O)C(=O)C(C)(C)O)[C@]12C (stereo not given in full) | 60%
CCCCCCOC(=O)NCCOC(=O)Nc1ccccc1 | 3%
C[C](C)(C)[Ge]([O][Ge]([c]1ccccc1)[c]1ccccc1)([O][Ge]([c]1ccccc1)[c]1ccccc1)[C](C)(C)C | 71% (active)

Compound | growth inhibition
CCc1c(Cl)c(C)cc(O)c1Cl | 5%
Cc1nc(Nc2ccccc2[N+](=O)[O-])sc1C(=O)CC(=O)C(=O)Nc1c(C(C)C)cccc1C(C)C | 2%
O=[N+]([O-])c1cccc2nc3ccccc3c(NCCCn3ccnc3[N+](=O)[O-])c12 | 85% (active)
CCCCCCC(O)CNCc1ccnc2ccc(OC)cc12 (stereo not given) | 18%
Cc1c2cccc(Sc3ccccc3)c2c2c3c(cccc13)[S+](c1ccccc1)C2 (stereo not given) | 97% (active)
C=C1CCC(O)C/C1=C/C=C1\CCCC2(C)C1CCC2C(C)CCCC(C)C (stereo not given) | -25%
NC1=NNC2(C(N)=N1)c1ccccc1-c1ccccc12 | 11%
COc1cc2cc3c4cc(OC)c(OC)cc4cc[n+]3c(C)c2cc1OC | -28%
COC(=O)NC1C(C)OC(OC2C/C=C(/C)C3C=CC4C(OC5CC(OC6CC(O)C(OC7CC(O)C(OC)C(C)O7)C(C)O6)C(O)C(C)O5)C(C)CC(C)C4C3(C)/C(O)=C3\C(=O)OC4(CC(C)C(CO)=CC4/C=C\2C)C3=O)CC1(C)[N+](=O)[O-] (stereo not given) | -15%
O=C1CSC(c2cccc(Cl)c2)N1c1ccc(-c2ccc(-n3c(-c4ccccc4)nc4ccccc4c3=O)cc2)cc1 (stereo not given) | 10%
CCOC(=O)C(C(=O)OCC)=P(c1ccccc1)(c1ccccc1)c1ccccc1 | 0%
COc1ccc(N=CN(C)C)c(C)c1 | -59%
Cc1cc(S(=O)(=O)Nc2nnc3cnc4ccccc4n23)c(S)cc1Cl | 2%
O=C(Oc1ccc2c(c1)CN(Cc1ccccc1)CO2)c1ccccc1 | 17%
CN(C)[C@@H]1C(=O)C(C(N)=O)=C(O)[C@@]2(O)C(=O)C3=C(O)c4c(O)cccc4C[C@H]3C[C@@H]12 | 26%
O=[N+]([O-])c1ccc2c(c1)/C(=N/N=C1c3ccccc3Cc3ccccc31)c1cc([N+](=O)[O-])cc([N+](=O)[O-])c1-2 | 99% (active)
Cc1nc2c(Br)cc(Br)cc2c(=O)n1-c1ccccc1NC1OCC(O)C(O)C1O (stereo not given) | 13%

same assay, conditions: S. cerevisiae sgs1 mutant, at 33.0 µM, stronger effect = higher value

Compound | growth inhibition
O=C1/C(=C/c2ccccc2)CCCC1CN1CCCCC1 (stereo not given) | 86% (active)
C#CCN(Cc1ccc2nc(N)[nH]c(=O)c2c1)c1ccc(C(=O)NC(CCC(=O)O)C(=O)O)cc1 (stereo not given) | 64%
CCOC1(c2cccc([N+](=O)[O-])c2)c2ccccc2Oc2ccccc21 | 6%
O=C(O)CNC(=S)Nc1ccccc1 | 56%
N/C(=N/N=C/c1cc(Br)cc(Br)c1O)NO | 93% (active)
C[Si](C)(C)/C=C/CCNC(C#N)c1ccccc1 (stereo not given) | 31%
CC1=C(C(=O)NCc2ccccc2)C(c2ccccc2)C(C(=O)NCc2ccccc2)=C(C)N1 | 40%
CCOC(=O)C(Br)C(Br)c1ccccc1Cl (stereo not given) | 99% (active)
CCOC(=O)C1=C(C)NC(C)=C(C(=O)OCCNC(=O)c2ccc(N=[N+]=[N-])cc2)C1c1ccccc1C(F)(F)F (stereo not given) | 32%
Cc1cc(C)c(NC(=S)NC(=O)c2ccccc2)cc1C | -3%
CNCCCNc1c2ccccc2nc2cccc([N+](=O)[O-])c12 | 92% (active)
COc1c(O)c(C=O)c(Br)c(C=O)c1O | 53%
Cc1c(C)c(C)c(CSC(=N)N)c(C)c1C | 84% (active)
O=C(CSC(=S)N1CCCCC1)Nc1nc2c(s1)CCCC2 | 52%
CNC(=O)OCc1c(COC(=O)NC)c(-c2ccc(Cl)cc2)n2c1CCC2 | -23%
CC(=O)OC1CC2C(C)(C)C(=O)C=C[C@]2(C)C2CCC3(C)C(=CCC3[C@H](CO)C[C@H](O)C(=O)C(C)(C)O)[C@]12C (stereo not given in full) | 87% (active)
CCCCCCOC(=O)NCCOC(=O)Nc1ccccc1 | 9%
C[C](C)(C)[Ge]([O][Ge]([c]1ccccc1)[c]1ccccc1)([O][Ge]([c]1ccccc1)[c]1ccccc1)[C](C)(C)C | 78% (active)

Compound | growth inhibition
CCc1c(Cl)c(C)cc(O)c1Cl | 33%
Cc1nc(Nc2ccccc2[N+](=O)[O-])sc1C(=O)CC(=O)C(=O)Nc1c(C(C)C)cccc1C(C)C | 7%
O=[N+]([O-])c1cccc2nc3ccccc3c(NCCCn3ccnc3[N+](=O)[O-])c12 | 90% (active)
CCCCCCC(O)CNCc1ccnc2ccc(OC)cc12 (stereo not given) | 29%
Cc1c2cccc(Sc3ccccc3)c2c2c3c(cccc13)[S+](c1ccccc1)C2 (stereo not given) | 95% (active)
C=C1CCC(O)C/C1=C/C=C1\CCCC2(C)C1CCC2C(C)CCCC(C)C (stereo not given) | -13%
NC1=NNC2(C(N)=N1)c1ccccc1-c1ccccc12 | 33%
COc1cc2cc3c4cc(OC)c(OC)cc4cc[n+]3c(C)c2cc1OC | -27%
COC(=O)NC1C(C)OC(OC2C/C=C(/C)C3C=CC4C(OC5CC(OC6CC(O)C(OC7CC(O)C(OC)C(C)O7)C(C)O6)C(O)C(C)O5)C(C)CC(C)C4C3(C)/C(O)=C3\C(=O)OC4(CC(C)C(CO)=CC4/C=C\2C)C3=O)CC1(C)[N+](=O)[O-] (stereo not given) | -13%
O=C1CSC(c2cccc(Cl)c2)N1c1ccc(-c2ccc(-n3c(-c4ccccc4)nc4ccccc4c3=O)cc2)cc1 (stereo not given) | 39%
CCOC(=O)C(C(=O)OCC)=P(c1ccccc1)(c1ccccc1)c1ccccc1 | 4%
COc1ccc(N=CN(C)C)c(C)c1 | 89% (active)
Cc1cc(S(=O)(=O)Nc2nnc3cnc4ccccc4n23)c(S)cc1Cl | 22%
O=C(Oc1ccc2c(c1)CN(Cc1ccccc1)CO2)c1ccccc1 | 42%
CN(C)[C@@H]1C(=O)C(C(N)=O)=C(O)[C@@]2(O)C(=O)C3=C(O)c4c(O)cccc4C[C@H]3C[C@@H]12 | 98% (active)
O=[N+]([O-])c1ccc2c(c1)/C(=N/N=C1c3ccccc3Cc3ccccc31)c1cc([N+](=O)[O-])cc([N+](=O)[O-])c1-2 | 99% (active)
Cc1nc2c(Br)cc(Br)cc2c(=O)n1-c1ccccc1NC1OCC(O)C(O)C1O (stereo not given) | 41%
